Assay outcomes as filed in PubChem BioAssay.
This is a sample that favours compounds with a hit; in the whole collection about 18% have one here.
RORgamma inh = qHTS for inhibitors of ROR gamma transcriptional activity; Nuclear receptor ROR-gamma (Mus musculus), P51450; Drosophila S2 Gal4-RORgamma UAS-luciferase reporter, 20 h; Potency, µM (doses to about 53.6 µM), without a hit: at the highest dose activity change, negative = inhibition, actives largely listed as inhibitors; hit rate 5.4% among 310,000; AID 2551, 2010; also: potency is read from the fitted curve at half-maximal effect; nearly all actives have a fitted effect of over 60% in size
Target sequence (P51450 whole entry, looked up, the tested form may be a part): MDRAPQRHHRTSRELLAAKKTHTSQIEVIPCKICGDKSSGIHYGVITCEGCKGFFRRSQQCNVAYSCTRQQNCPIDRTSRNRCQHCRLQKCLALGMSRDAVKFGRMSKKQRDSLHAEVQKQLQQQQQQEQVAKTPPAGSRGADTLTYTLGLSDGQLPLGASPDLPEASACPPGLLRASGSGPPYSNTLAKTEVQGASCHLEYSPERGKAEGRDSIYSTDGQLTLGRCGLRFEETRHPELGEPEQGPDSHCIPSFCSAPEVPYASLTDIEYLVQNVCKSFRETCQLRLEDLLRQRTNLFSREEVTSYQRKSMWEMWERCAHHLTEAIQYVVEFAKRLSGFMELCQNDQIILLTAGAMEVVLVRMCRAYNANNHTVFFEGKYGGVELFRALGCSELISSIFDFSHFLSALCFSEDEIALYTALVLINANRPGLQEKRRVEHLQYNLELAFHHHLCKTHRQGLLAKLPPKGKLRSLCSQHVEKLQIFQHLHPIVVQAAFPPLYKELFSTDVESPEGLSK
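Compounds are pin-transferred onto Drosophila Schneider cells expressing a copper-inducible Gal4–ROR gamma transactivation domain fusion. After 1 hr, copper sulfate is added to 700 uM final; luciferase is read 20 hr later.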
VP16 counter = VP16 counterscreen qHTS for inhibitors of ROR gamma transcriptional activity. Drosophila S2 Gal4-VP16 UAS-luciferase, luminescence, 20 h. Potency, µM (top dose mostly 53.6 µM), inactives show at the top dose activity, negative = inhibition, hits mostly inhibitors. hit rate 3.5% among 310,000;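 also: Gal4-VP16 expression switched on by copper sulfate through the metallothionein promoter; potency is read from the fitted curve at half-maximal effect; nearly all actives have a fitted effect of over 50% in size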
DT40 TDP1 CPT = qHTS for Inhibitors of human tyrosyl-DNA phosphodiesterase 1 (TDP1): qHTS in cells in presence of CPT. chicken DT40 Tdp1-/-;hTDP1 cells + 20 nM CPT, ATP luminescence, 48 h. Potency, µM (series often up to 46.2 µM), without a hit: at the highest dose activity change, negative = growth inhibition, actives largely listed as inhibitors. hit rate 12% among 420,000. AID 686979, 2013; also: potency is read from the fitted curve at half-maximal effect; nearly all actives have a fitted effect of over 55% in size
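Chicken DT40 Tdp1-/- cells complemented with human TDP1, 400 cells/well, exposed to compounds plus 20 nM camptothecin for at least 48 h at 37 C; viability read as ATP content by CellTiter-Glo luminescence.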
LDHA inh = qHTS assay for inhibitors of human lactate dehydrogenase; purified LDHA, NADH/diaphorase-resazurin fluorescence; hits give low values; activity change, % (values are at about 110 or 230 µM); hit rate 0.15% among 480,000; AID 1347041, 2019; in the data active = activity change below about -30%; inconclusive = mostly about -25% to -30%;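 also: plate controls were DMSO wells for no effect and wells without enzyme for full effect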
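LDH5 2 nM; NADH 0.06 mM, pyruvate 0.2 mM; 200 mM Tris pH 7.4, EDTA, Tween-20; 5 min RT. Detection: diaphorase 0.133 mg/mL + resazurin 37 µM, fluorescence ex540/em590 at 0 and 20 min; normalized to enzyme-free and DMSO wells.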
DT40 TDP1 no CPT = qHTS for Inhibitors of human tyrosyl-DNA phosphodiesterase 1 (TDP1): qHTS in cells in absence of CPT | AID 686978, 2013 | hit rate 15% among 420,000 | Potency, µM (top dose mostly 46.2 µM), inactives show at the top dose activity change, negative = growth inhibition, most hits filed as inhibitors | DT40 Tdp1-/- hTDP1 cells, no CPT, ATP luminescence, 48 h; also: potency is read from the fitted curve at half-maximal effect; nearly all actives have a fitted effect of over 55% in size
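Camptothecin absent (DMSO only). Human TDP1-complemented DT40 knockout cells, 400 cells/well, 37 °C for minimum 48 hr; ATP measured via CellTiter-Glo, 30 min dark incubation, luminescence.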
IL1B secr inh = qHTS for Inhibitors of Inflammasome Signaling: IL-1-beta AlphaLISA Primary Screen | activity change, % at 57.5 µM | hit rate 4.7% among 360,000 | THP-1 LPS/ATP IL-1B secretion, AlphaLISA, 16 h; hits give low values; in the data active = activity change below about -50%; inconclusive = mostly about -30% to -49%
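Secreted IL-1B measured by AlphaLISA bead assay after 16 h compound exposure of THP-1 cells; compounds (final up to 57.5 uM) added 1 h before LPS (250 ng/mL) and ATP (1.25 mM) stimulation; lower signal means less secretion.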
* = called active by the depositor; ? = inconclusive; . = no result given. Unless noted, calls follow the shape of the dose curve; as a rule, active = well fitted curve in the direction sought with a large enough effect; inconclusive = small, poorly fitted or top-dose-only effect, or another doubt; inactive = no such curve, though single readings can be large; an effect the other way counts as inactive or inconclusive. Unless noted, % is scaled to controls: 0 for no effect and ±100 for the full control effect.

SMILES	RORgamma inh	VP16 counter	DT40 TDP1 CPT	LDHA inh	DT40 TDP1 no CPT	IL1B secr inh
COC(=O)c1ccc(N2CCN(c3ccccc3)CC2)c(NC(=O)C2CC2)c1	4%	-10%	21µM*	-10	16µM*	44
COc1ccc(OCC2NCCc3cc(OC)c(OC)cc32)cc1 (configuration not stated)	6%	-5%	?	0	?	-6
CCN(CC)c1nc2ccccc2nc1C(=O)Nc1cccc(C)c1	.	.	.	1	.	.
O=C(N/N=C(\CC(=O)c1cccs1)C(F)(F)F)c1ccncc1	-19%	-29%	35%	-12	-3%	.
COc1cc(NC(=O)CSc2cc(=O)n(C)c3ccccc23)cc(OC)c1OC	.	.	10µM*	-11	?	.
CCOCCCNc1nc2c(c(=O)[nH]c(=O)n2C)n1CCOCC	.	.	.	0	.	.
O=c1c2ccc(Cl)cc2ncn1Cc1ncc(-c2ccccc2)o1	.	.	.	10	.	.
Cc1ccc(NC(=O)c2cc(Cl)cc(Cl)c2)nc1	.	.	.	2	.	.
c1ccc(C[C@H]2CN=C(Nc3ccccc3)N2CC2CCCCC2)cc1	.	.	16µM*	-3	?	?
Cc1csc(NC(=O)c2ccncc2)n1	-3%	23%	-14%	-2	8%	0
CCN(CC)CCCNC(=O)CCC(=O)NNc1nc2ccccc2c2nc(C)nn12	18µM*	?	0%	12	0%	21
CCc1nc2c(OCc3ccccc3)cccn2c1N(C)C(=O)Nc1ccccc1OC	.	.	?	0	?	-4
COc1c(C)cc(Br)cc1C(=O)Nc1ccc(C)cc1[N+](=O)[O-]	-3%	1%	?	1	13µM*	-6
CCN1C(=O)[C@@H]2[C@@H](c3ccc(SC4CCCCC4)cc3)N3CCC[C@@]3(C(=O)OC)[C@@H]2C1=O	.	.	?	0	21µM*	-2
Cc1cccc2cc(C(c3nnnn3C(C)(C)C)N(Cc3ccco3)CC3CCCO3)c(=O)[nH]c12 (configuration not stated)	14%	-7%	?	-3	?	?
CCCCCC(=O)N1C[C@H](n2cc(-c3ccc(F)cc3)nn2)[C@@H](O)C[C@@H]1c1ccc(Cl)cc1	.	.	?	1	26µM*	?
CN(C)C(CNC(=O)c1cc(S(=O)(=O)N(C)c2ccccc2)ccc1Cl)c1ccccc1 (configuration not stated)	23%	7%	5.8µM*	-6	6.5µM*	-10
CCN(CC)S(=O)(=O)c1ccc(N2CCOCC2)c(NC(=O)c2ccc(NC(C)=O)cc2)c1	0%	-3%	-26%	-6	19%	?
C[C@@]12C(=O)N(c3cccc(Cl)c3)C(=O)N1[C@@H]1c3ccccc3OC[C@@H]1[C@H]2c1ccccc1	.	.	?	-1	?	13
Cn1c(=O)c2c(nc(SCc3ccc(F)cc3)n2Cc2ccccc2)n(C)c1=O	.	.	.	-2	.	.
Cc1ccc2sc(NNC(=O)C3COc4ccccc4O3)nc2c1C (configuration not stated)	2µM*	8.9µM*	26µM*	1	?	-11
CCCN1CNC(=S)N(Cc2ccccc2)C1	5.6µM*	7.1µM*	2%	-4	-2%	7
